HT1080-NT tox: kills 2HG-producing HT-1080-NT fibrosarcoma cells | HT-1080-NT fibrosarcoma viability, CellTiter-Glo ATP luminescence, 48 h | Potency, µM (doses to about 46.1 µM), most hits filed as cytotoxic | 1.6% of 360,000 active | AID 686970;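 also: NT is the 2HG producing partner of a matched IDH1 knockdown line; nearly all actives have a fitted effect of over 55% in size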
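HT-1080-NT; 750 cells/well; 5% FBS RPMI; 48 h compound, 37 degrees C; CellTiter-Glo luminescence; curve fitting and curve-class assignment.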
MCF10A rereplic: induces DNA re-replication in MCF 10a normal breast cells; MCF 10A DNA re-replication, Hoechst nuclear intensity, 48 h; Potency, µM (top dose mostly 46.1 µM), hits mostly activators; 2.9% of 350,000 active; also: nearly all actives have a fitted effect of over 50% in size
SW480 rereplic: induces DNA re-replication in SW480 colon adenocarcinoma cells | SW480 DNA re-replication, Hoechst DNA content imaging, 48 h | Potency, µM (doses to about 46.1 µM), hits mostly activators | 1.8% of 340,000 active | AID 624297; also: nearly all actives have a fitted effect of over 55% in size
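Treated cells incubate 48 hr (37 C, 5% CO2), are stained 40 min with Hoechst, and nuclear fluorescence is enumerated; a rise in nuclei with high DNA signal marks re-replication.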
KB-3-1 cytotox: kills parental KB-3-1 adenocarcinoma cells; KB-3-1 viability, CellTiter-Glo ATP luminescence, 72 h; 1.4% of 400,000 active; Potency, µM (highest dose often 46.1 µM), most hits filed as cytotoxic; also: nearly all actives have a fitted effect of over 60% in size
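Viability of parental KB-3-1 cells, measured by CellTiter-Glo luminescence, followed a 72 h incubation at 37 °C with pinned compounds in phenol-red-free DMEM containing 10% FBS.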
HT1080 IDH1KD tx: HT-1080 IDH1 knockdown cell toxicity (counter line); HT-1080 IDH1 knockdown viability, ATP luminescence, 48 h; Potency, µM (doses to about 46.1 µM), hits mostly cytotoxic; 2% of 360,000 active; AID 686971
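Cytotoxicity counter-line: IDH1KD HT-1080, 48 h, CellTiter-Glo. Curves classed by r2, magnitude and activity.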
KB-V1 MDR tox: KB-V1 MDR subline cytotoxicity | AID 1347076 | KB-V1 MDR cells viability, CellTiter-Glo, 72 h | Potency, µM (series often up to 46.1 µM), actives largely listed as cytotoxic | 3.4% of 400,000 active; also: nearly all actives have a fitted effect of over 60% in size
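Following 72 h at 37 degrees C with compound, KB-V1 cell viability was read by CellTiter-Glo luminescence, medium being phenol-red-free DMEM plus 10% FBS; concentration-response parameters came from normalized, curve-fitted qHTS data.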
Of the large screens only hits and unclear results are named; the others gave an inactive call; ! = not confirmed by another sample. Most compounds without a hit are left out; they make up all but 8% or so of the library. Calls follow the shape of the dose curve; as a rule, active = well fitted curve in the direction sought with a large enough effect; inconclusive = small, poorly fitted or top-dose-only effect, or another doubt; inactive = no such curve, though single readings can be large; an effect the other way counts as inactive or inconclusive.

NS(=O)(=O)c1ccc(N2N=C(c3ccccc3)CC2c2cccc(F)c2)cc1 (stereo unspecified)	MCF10A rereplic 2.6µM, SW480 rereplic 4.1µM, KB-3-1 cytotox inconclusive, KB-V1 MDR tox inconclusive
COc1ccc(NC(=S)NCCCN2CCCC2)cc1Cl	none
O=C(NCCc1ccccc1)c1ccc(CSc2nc3cccnc3n2Cc2ccc(F)cc2)cc1	none (no result: HT1080-NT tox, MCF10A rereplic, SW480 rereplic, HT1080 IDH1KD tx)
O=C(/C=C/c1ccccc1)c1cc(Br)ccc(=O)c1O	HT1080-NT tox 18.4µM, MCF10A rereplic inconclusive, SW480 rereplic inconclusive, KB-3-1 cytotox 11.6µM, HT1080 IDH1KD tx inconclusive, KB-V1 MDR tox inconclusive
COc1cc2ncnc(NCc3ccccc3F)c2cc1OC	none
COC(=O)Cn1c(=O)c2c(n(Cc3ccccc3)c1=O)N/C(=C/c1ccc(OC)cc1)C2=O	MCF10A rereplic 18.4µM, SW480 rereplic 20.6µM
CC1CCC2(CC1)NC(=O)N(CC(=O)NCCc1c[nH]c3ccccc13)C2=O (stereo unspecified)	MCF10A rereplic inconclusive
OC[C@@H]1[C@@H](c2ccccc2)C(c2cccc(Cl)c2)=NN1c1ccccc1	HT1080-NT tox 12µM, MCF10A rereplic inconclusive, SW480 rereplic inconclusive, KB-3-1 cytotox inconclusive, HT1080 IDH1KD tx inconclusive, KB-V1 MDR tox inconclusive
Cc1nc2c(OCCOc3ccc(F)cc3)cccn2c1N(C)C(=O)CCC1CCCC1	HT1080-NT tox inconclusive, HT1080 IDH1KD tx inconclusive (no result: MCF10A rereplic, SW480 rereplic)
COC(=O)c1cc(C#N)c(=O)[nH]c1C	none
O=C(NC(Cc1c[nH]c2ccccc12)C(=O)O)/C(=C/c1ccc2c(c1)OCO2)NC(=O)c1ccccc1 (stereo unspecified)	none
CCOC(=O)c1cccc(NC(=O)/C=C/c2ccc3c(c2)OCO3)c1	HT1080-NT tox inconclusive, MCF10A rereplic 9.2µM, KB-3-1 cytotox 10.3µM, HT1080 IDH1KD tx inconclusive, KB-V1 MDR tox inconclusive
Cc1ccnc(N2CCCC(C(=O)NCc3cccs3)C2)n1 (stereo unspecified)	MCF10A rereplic inconclusive
Nc1nonc1-n1nnc(C(=O)N/N=C/c2cccnc2)c1CSc1ccc(Cl)cc1	none
Cc1nc(C(C)N(C)Cc2nc(-c3ccc4c(c3)OCO4)no2)c(C)s1 (stereo unspecified)	MCF10A rereplic inconclusive, SW480 rereplic 3.7µM
CCCCCCCCCCn1c2c(c(=N)c3c1CCC3)CCC2	HT1080-NT tox 1.03µM, MCF10A rereplic inconclusive, SW480 rereplic inconclusive, KB-3-1 cytotox inconclusive, HT1080 IDH1KD tx inconclusive
O=C(O)c1cc(N/N=C2/CC(c3ccccc3)Oc3ccccc32)ccc1Cl (stereo unspecified)	MCF10A rereplic inconclusive
COC(=O)/C(=C\c1ccc(O)cc1)c1nc2ccccc2[nH]1	MCF10A rereplic 16.4µM, SW480 rereplic 2.59µM
Cc1nn(C)cc1C(C(=O)NC1CCCCC1)N(C(=O)c1cnccn1)c1ccc(Oc2ccccc2)cc1 (stereo unspecified)	none
Cc1ccc(C(=O)Nc2ccc(Cl)cn2)cc1	HT1080-NT tox 15.8µM, KB-3-1 cytotox inconclusive, HT1080 IDH1KD tx 10µM, KB-V1 MDR tox 6.51µM
O=S(=O)(Nc1cccc2ccccc12)c1cccc2nonc12	none
COc1ccc(N/N=C(\C=N\O)C(=O)c2ccc(OC)cc2)cc1	HT1080-NT tox inconclusive, MCF10A rereplic 6.51µM, SW480 rereplic inconclusive, KB-3-1 cytotox inconclusive, HT1080 IDH1KD tx inconclusive
CN(C(=O)COC(=O)c1cnc(Cl)c(Cl)c1)C1CCS(=O)(=O)C1 (stereo unspecified)	none
COc1ccc(-n2c(C)cc(C(=O)Cn3nc(C(=O)O)c4ccccc4c3=O)c2C)cc1	KB-V1 MDR tox 14.6µM
Cc1ccc(-n2nnnc2SCC(=O)N2CCc3ccccc3C2)c(C)c1	KB-V1 MDR tox 7.31µM
CC(C)c1ccc(NC(=O)CSc2nnc(-c3ccccn3)n2C)cc1	KB-V1 MDR tox 5.2µM
CCc1nc2ccccc2c(C(=O)OCc2nc3ccccc3c(=O)[nH]2)c1C	HT1080-NT tox 10µM, MCF10A rereplic 21µM, SW480 rereplic 12µM, KB-3-1 cytotox inconclusive, HT1080 IDH1KD tx 18µM, KB-V1 MDR tox inconclusive
Nc1cccnc1S(=O)(=O)c1ccccc1	KB-V1 MDR tox inconclusive
CC(C)(C)NC(=O)COC(=O)c1ccc(O)cc1	none
O=c1[nH]c(=O)n([C@H]2C[C@H](O)[C@@H](CO)O2)cc1C(F)(F)F	HT1080-NT tox inconclusive, SW480 rereplic inconclusive, HT1080 IDH1KD tx 2.06µM
O=C1Nc2ccccc2/C1=C/C(=O)c1cccs1	HT1080-NT tox inconclusive, MCF10A rereplic 21µM, SW480 rereplic inconclusive, HT1080 IDH1KD tx inconclusive
O=c1c(-c2nnc(SCc3ccc(Cl)cc3Cl)o2)cccn1Cc1ccccc1	KB-3-1 cytotox inconclusive, KB-V1 MDR tox 2.9µM
CC(C)=CCC/C(C)=C/CNC(=O)C[C@H]1C[C@H](C(=O)N2CCOCC2)[C@@]2(CCC3CCCC3)c3[nH]c4cc(CCC(=O)N(C)C)ccc4c3CCN2C1=O	MCF10A rereplic 15µM, SW480 rereplic inconclusive
COc1ccc(C2C(C(=O)Nc3cc(OC)c(OC)c(OC)c3)c3ccccc3C(=O)N2C)cc1 (stereo unspecified)	HT1080-NT tox 1.46µM, MCF10A rereplic inconclusive, SW480 rereplic 6.51µM, KB-3-1 cytotox inconclusive, HT1080 IDH1KD tx 1.46µM, KB-V1 MDR tox inconclusive
COc1cccc(NC(=O)Cn2nc(Cc3cccnc3)c3ccccc3c2=O)c1	none
CCCCNC(=O)C(=O)NCC1CCCN1S(=O)(=O)c1cccs1 (stereo unspecified)	none
COc1ccc(C2CC(c3ccccc3)=NN2c2ccccc2)c(C(=O)O)c1OC (stereo unspecified)	MCF10A rereplic 18µM, SW480 rereplic inconclusive
CC1(C)Cc2c(sc(NC(=O)Cc3ccccc3)c2C#N)C(C)(C)N1	none (no result: MCF10A rereplic, SW480 rereplic)
COc1cccc(CNC(=O)C(=O)NCCC2CCCCN2S(=O)(=O)c2cccs2)c1 (stereo unspecified)	none
CS(=O)(=O)N1CCc2cc(-c3csc(NC(=O)Cc4cccs4)n3)ccc21	HT1080-NT tox 10µM, HT1080 IDH1KD tx inconclusive
Cc1c(C(=O)N2CCN(c3ccc(C(F)(F)F)cn3)CC2)oc2ccccc12	MCF10A rereplic 23.1µM
O=C(NC(c1ccc(F)cc1)c1ccc2ccccc2n1)C1CCN(CCOc2ccc(Cl)cc2Cl)CC1 (stereo unspecified)	HT1080-NT tox inconclusive, KB-3-1 cytotox inconclusive, HT1080 IDH1KD tx 12µM, KB-V1 MDR tox inconclusive (no result: MCF10A rereplic, SW480 rereplic)
O=C(CNC(=O)c1ccccc1)N/N=C/c1ccc([N+](=O)[O-])s1	MCF10A rereplic inconclusive, SW480 rereplic inconclusive, KB-3-1 cytotox inconclusive, KB-V1 MDR tox inconclusive
CCCn1c(C)cc(/C=C(\C#N)C(=O)OCC(=O)Nc2cccc(S(N)(=O)=O)c2)c1C	none
CCn1c(C(=O)N2CCCC(C(=O)NCCCc3ccccc3)C2)cc2sccc21 (stereo unspecified)	MCF10A rereplic inconclusive, KB-V1 MDR tox 23µM
Cc1cnc(CN2CCc3c([nH]c4ccccc34)C2CC(C)C)[nH]1 (stereo unspecified)	MCF10A rereplic inconclusive, SW480 rereplic 6.5µM
